Screens as filed in PubChem.
TDP1 inh – blocks human tyrosyl-DNA phosphodiesterase 1 | Q9NUW8 | recombinant TDP1, AlphaScreen DNA substrate cleavage | Potency, µM (titrated, usually from 130 µM), usual class: inhibitors | 0.28% of 350,000 active; also: nearly all actives have a fitted effect of over 40% in size
Target sequence (Q9NUW8 whole entry, looked up): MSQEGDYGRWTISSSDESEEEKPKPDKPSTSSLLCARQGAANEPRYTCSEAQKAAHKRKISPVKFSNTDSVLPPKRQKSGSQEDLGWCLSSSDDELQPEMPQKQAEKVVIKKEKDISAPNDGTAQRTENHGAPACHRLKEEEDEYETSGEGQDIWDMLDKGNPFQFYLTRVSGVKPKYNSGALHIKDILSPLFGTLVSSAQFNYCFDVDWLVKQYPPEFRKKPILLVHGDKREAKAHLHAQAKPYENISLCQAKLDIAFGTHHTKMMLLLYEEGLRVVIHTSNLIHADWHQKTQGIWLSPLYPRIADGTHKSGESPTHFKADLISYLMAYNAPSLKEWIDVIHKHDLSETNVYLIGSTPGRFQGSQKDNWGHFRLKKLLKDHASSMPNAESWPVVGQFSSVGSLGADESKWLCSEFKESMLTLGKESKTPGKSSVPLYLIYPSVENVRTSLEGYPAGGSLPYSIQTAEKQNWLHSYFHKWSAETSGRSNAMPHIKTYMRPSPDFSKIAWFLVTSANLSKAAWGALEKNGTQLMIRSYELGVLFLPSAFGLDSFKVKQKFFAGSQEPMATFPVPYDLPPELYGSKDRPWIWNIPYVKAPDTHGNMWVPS
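E. coli-derived human Tdp1, 1 nM final. Cpd preinc 15 min RT; substrate 15 nM final, 5 min RT; AS bead mix 10 ug/ml final, 10 min RT. Signal loss = tyrosine-FITC cleavage. No-enzyme wells = max signal.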
BLM helicase inh – inhibitors of human Bloom syndrome helicase BLM | recombinant BLM DNA unwinding, fluorescence dequenching | Potency, µM (highest dose often 56.1 µM), most hits filed as inhibitors | 0.2% of 350,000 active | AID 2528; also: nearly all actives have a fitted effect of over 35% in size
JMJD2E inh – inhibitors of human JMJD2E histone demethylase; B2RXH2; JMJD2E catalytic domain, FDH-coupled NADH fluorescence (FDH is formaldehyde dehydrogenase); Potency, µM (top dose mostly 57.1 µM), hits mostly inhibitors; 1.6% of 230,000 active; active = well fitted inhibition curve with a large enough effect, not every such curve was filed as active; inconclusive = small, poorly fitted or top-dose-only effect, or another doubt; inactive = no such curve, though single readings can be large or run the other way; also: nearly all actives have a fitted effect of over 50% in size
L3MBTL1 inh – inhibitors of human L3MBTL1. AlphaScreen L3MBTL1–H3K9me1 peptide binding. Potency, µM (top dose mostly 57.1 µM), hits mostly inhibitors. Q9Y468. 0.66% of 230,000 active; also: nearly all actives have a fitted effect of over 60% in size
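Displacement of a biotinylated histone H3(1-15) peptide monomethylated at Lys9 (75 nM) from L3MBTL1 (50 nM) was measured by AlphaScreen after a 30 min room-temperature compound incubation; cefsulodin titration served as intraplate control.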
RECQ1 inh-1 – inhibitors of human RECQ1 DNA helicase; RECQ1 DNA unwinding, red fluorescence kinetic read; AID 2549; Potency, µM (titrated, usually from 57.3 µM), usual class: inhibitors; 0.54% of 240,000 active; also: nearly all actives have a fitted effect of over 30% in size
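RECQ1T1 50 nM; forked duplex (20 bp + 30-nt ss tails) 200 nM, ATP 2 mM final; pH 8.0, 2 mM MgCl2, 2.5 ug/ml poly(dI-dC); 15 min compound preincubation; discontinuous kinetic read over 2 h at RT.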
APE1 inh-1 – APE1 (human) endonuclease inhibition | 0.35% of 350,000 active | recombinant APE1, TAMRA/BHQ-2 abasic DNA cleavage fluorescence | Potency, µM (doses to about 65.8 µM), usual class: inhibitors | P27695; also: nearly all actives have a fitted effect of over 55% in size
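Enzyme (0.75 nM final) and test compound are incubated 15 min at room temperature before adding 50 nM quenched THF abasic-site duplex. Cleavage dequenches TAMRA, followed at 525/598 nm over three reads one minute apart.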
APE1 dye cs – counter-screen for APE1 inhibitors: DNA dye displacement. shares compounds with APE1 inh-1. DNA fluorescent dye displacement counterscreen, fluorescence. Potency, µM (top dose mostly 28.5 µM), usual class: inhibitors. 7% of 480 active. AID 2564;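 also: loss of thiazole orange fluorescence as the dye is displaced from duplex DNA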
Endo IV inh – counter-screen for APE1 inhibitors: inhibitors of E. coli endonuclease IV | shares compounds with APE1 inh-1 | E. coli Endo IV, fluorogenic AP-site DNA cleavage | Potency, µM (series often up to 27.1 µM), hits mostly inhibitors | 4% of 560 active | AID 2565
APE1 inh-2 – confirmation of inhibitors of human APE1 endonuclease; shares compounds with APE1 inh-1; purified APE1, fluorogenic abasic-site DNA cleavage; Potency, µM (highest dose often 57.1 µM), hits mostly inhibitors; 44% of 750 active; also: nearly all actives have a fitted effect of over 30% in size
APE1 FP inh – displaces DNA from human APE1 in FP assay. shares compounds with APE1 inh-1. AID 2573. Potency, µM (doses to about 28.5 µM), usual class: inhibitors. 7% of 480 active. APE1 binding to TAMRA-labelled double-stranded DNA, fluorescence polarization displacement
RECQ1 inh conf – confirmation of human RECQ1 helicase inhibitors; shares compounds with RECQ1 inh-1; RECQ1 helicase DNA unwinding, fluorescence; Potency, µM (titrated, usually from 229 µM), usual class: inhibitors; 28% of 610 active; AID 2708; also: nearly all actives have a fitted effect of over 45% in size
ADP FP counter – counter-screen for RECQ1 inhibitors: ADP displacement | ADP fluorescence polarization displacement counterscreen | AID 2711 | shares compounds with RECQ1 inh-1 | 27% of 530 active | Potency, µM (doses to about 228 µM), hits mostly inhibitors; also: nearly all actives have a fitted effect of over 45% in size
RECQ1 inh-2 – confirmation of human RECQ1 helicase inhibitors; shares compounds with RECQ1 inh-1; recombinant RECQ1 DNA unwinding, red fluorescence; Potency, µM (titrated, usually from 119 µM), actives largely listed as inhibitors; 15% of 1,100 active; also: nearly all actives have a fitted effect of over 50% in size
Of the large screens only hits and unclear results are named; the others gave an inactive call (follow-up assays come after a bar, where shown). Only a selection was taken, and hits are over-represented in it overall. Unless noted, calls follow the shape of the dose curve; as a rule, active = well fitted curve in the direction sought with a large enough effect; inconclusive = small, poorly fitted or top-dose-only effect, or another doubt; inactive = no such curve, though single readings can be large; an effect the other way counts as inactive or inconclusive.

CC1=[N+](C)c2ccc3ccccc3c2C1(C)C	JMJD2E inh inconclusive, RECQ1 inh-1 3.5µM, APE1 inh-1 14µM | APE1 dye cs inactive | Endo IV inh inconclusive | APE1 inh-2 inconclusive | APE1 FP inh inactive | RECQ1 inh conf 7.9µM | ADP FP counter 2.8µM | RECQ1 inh-2 22µM
O=C1/C(=C/C=C/c2ccco2)SC(=S)N1c1ccc(O)cc1	BLM helicase inh inconclusive, JMJD2E inh 14µM, L3MBTL1 inh 4.5µM, RECQ1 inh-1 11µM, APE1 inh-1 7.9µM (no result: TDP1 inh) | APE1 dye cs inconclusive | Endo IV inh inactive | APE1 inh-2 inconclusive | APE1 FP inh inactive | RECQ1 inh conf inconclusive | ADP FP counter inactive
c1ccc(C2NCCn3cccc32)cc1 (centres undefined)	JMJD2E inh inconclusive
CCn1c(SCC(=O)c2ccc(O)c(O)c2)nnc1-c1ccccc1OC	JMJD2E inh 22µM, L3MBTL1 inh inconclusive, RECQ1 inh-1 14µM, APE1 inh-1 inconclusive | APE1 dye cs inactive | Endo IV inh inactive | APE1 inh-2 inconclusive | APE1 FP inh inactive | RECQ1 inh-2 2µM
O=C(O)c1ccc(CNc2ncnc3nc[nH]c23)cc1	none (no result: BLM helicase inh, JMJD2E inh, L3MBTL1 inh, RECQ1 inh-1, APE1 inh-1)
O=C1/C(=C/c2ccc(O)c(O)c2)Oc2cc(O)ccc21	JMJD2E inh 16µM, RECQ1 inh-1 inconclusive, APE1 inh-1 inconclusive (no result: TDP1 inh, L3MBTL1 inh) | APE1 dye cs inactive | Endo IV inh inactive | APE1 inh-2 inconclusive | APE1 FP inh inactive | RECQ1 inh-2 56µM
CC(=O)OCCNc1cc(SCc2ccco2)c2nonc2c1[N+](=O)[O-]	JMJD2E inh inconclusive, RECQ1 inh-1 7.1µM, APE1 inh-1 13µM (no result: TDP1 inh) | APE1 dye cs inactive | Endo IV inh inactive | APE1 inh-2 14µM | APE1 FP inh inactive | RECQ1 inh conf inactive | RECQ1 inh-2 inactive
Cc1cc(=O)n2[nH]c(-c3ccsc3-n3c(C)ccc3C)cc2n1	BLM helicase inh 7.9µM, JMJD2E inh inconclusive, RECQ1 inh-1 8.9µM, APE1 inh-1 3.5µM (no result: TDP1 inh, L3MBTL1 inh) | APE1 dye cs inactive | Endo IV inh inactive | APE1 inh-2 inconclusive | APE1 FP inh inactive | RECQ1 inh conf 50µM | ADP FP counter 32µM | RECQ1 inh-2 inconclusive
COc1ccc(NS(=O)(=O)c2cccc(C(=O)NCC3(N4CCCCC4)CCCCC3)c2)cc1	none (no result: BLM helicase inh, JMJD2E inh, RECQ1 inh-1)
CCCc1nn2c(=O)cc(COc3cccc(NC(=O)c4ccco4)c3)nc2s1	none (no result: JMJD2E inh, L3MBTL1 inh, RECQ1 inh-1)
C/C(=N\OCC(=O)N/N=C/c1ccccc1)c1cccs1	none (no result: L3MBTL1 inh)
CNc1nc(Cl)nc2c1ncn2CC(COC(=O)C(C)(C)C)COC(=O)C(C)(C)C	none (no result: JMJD2E inh, L3MBTL1 inh)
